A selection: hits, their analogues and other compounds. The true share with any hit is near 4.1%.
tim23-1 inh – growth inhibitors of tim23-1 mutant yeast, primary screen, luminescence, uHTS; S. cerevisiae tim23-1 growth, BacTiter-Glo luminescence, 24 h; inhibition, % at 20 µM; hit rate 1.3% among 330,000;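 active = growth inhibition of the mutant yeast at or above 50%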;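 also: temperature-sensitive mutant grown at 25 °C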
tim10-1 inh – growth inhibitors of tim10-1 mutant yeast, primary screen, luminescence, uHTS; S. cerevisiae tim10-1 ts strain growth, BacTiter-Glo, 24 h; inhibition, % at 20 µM; hit rate 2.2% among 330,000;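 active = inhibition of at least 40%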;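 also: mutant grown at 25 °C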
NLRP3 yeast inh – NALP3 inflammasome inhibitors in reconstituted yeast, primary screen, luminescence, uHTS. hit rate 0.39% among 330,000. AID 2825, 2010. inhibition, % at 10 µM. Yeast reconstituted NLRP3/ASC/caspase-1, beta-gal luminescence, 24 h;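 active = inhibition of 50% or more; inactive = inhibition below 50%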
TIM10 inh – growth inhibitors of isogenic TIM10 control yeast, primary screen, counter-screen for tim10-1 yeast inhibitor project, luminescence, uHTS; hit rate 1.4% among 330,000; AID 463195, 2010; inhibition, % at 10 µM; S. cerevisiae TIM10 strain growth, BacTiter-Glo luminescence, 24 h;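 active = inhibition of 40% or more at the single tested concentration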;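 also: wild-type TIM10 isogenic control strain grown at permissive 25 °C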
NALP1 inh – NALP1 inflammasome inhibitors in reconstituted yeast, colorimetric, S. cerevisiae, triplicate retest | S. cerevisiae NALP1/ASC/caspase-1 growth, X-gal OD620, 72 h | inhibition, % at 10 µM | hit rate 0.61% among 280,000; in the data active = inhibition mostly above about 24%, no sharp cut-off; inactive = mostly below about 32%
tim10-1 conf – growth inhibitors of tim10-1 mutant yeast, confirmation, single concentration, luminescence, S. cerevisiae | shares compounds with tim10-1 inh | S. cerevisiae tim10-1 ts strain growth, BacTiter-Glo, 24 h | inhibition, % at 20 µM | hit rate 56% among 7,400 | AID 463213, 2010;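 active = inhibition of yeast growth at or above a set limit in either of two repeat tests at 20 µM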;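 also: tim10-1 mutant grown at permissive 25 °C to find synthetic lethal compounds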
TIM10 conf – growth inhibitors of wild-type TIM10 yeast, confirmation, counter-screen for tim10-1 synthetic lethality project, single concentration, luminescence, S. cerevisiae; shares compounds with TIM10 inh; S. cerevisiae tim10 strain growth, BacTiter-Glo luminescence, 24 h; inhibition, % at 10 µM; hit rate 63% among 4,600;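 active = inhibition of yeast growth at or above a set limit in either of two replicates at 10 µM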; also: this counterscreen used the strain with wild-type TIM10
tim23-1 confirm – tim23-1 mutant yeast growth inhibitors, confirmation, luminescence, single concentration; inhibition, % at 20 µM; hit rate 83% among 4,400; S. cerevisiae tim23-1 growth, BacTiter-Glo luminescence, 24 h; AID 463218, 2010; shares compounds with tim23-1 inh;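 active = inhibition above about 39% in either of two replicate wells at 20 µM, limit read from the data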;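 also: temperature-sensitive tim23-1 mutant grown at 25 °C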
Numbers stand for hits; i = inactive; nt = no result shown.

SMILES | tim23-1 inh | tim10-1 inh | NLRP3 yeast inh | TIM10 inh | NALP1 inh | tim10-1 conf | TIM10 conf | tim23-1 confirm
CN(C)c1nc(N/N=C/c2ccccc2O)nc(Nc2ccc(F)cc2)n1 | 59 | 47 | i | i | i | 37 | nt | 67
O=[N+]([O-])c1cc(-c2ncccn2)c([N+](=O)[O-])s1 | 51 | 88 | i | 91 | i | 84 | 99 | 92
COc1ccc(C2=NS(=O)(=O)N(C)C(C(=O)N3CCOCC3)=C2)cc1OC | i | i | i | i | i | nt | nt | nt
C/C(=N/Nc1nc(-c2ccccc2)cc(-c2ccc(F)cc2)n1)c1cccc(N)c1 | 55 | 46 | i | 52 | i | 44 | i | 53
O=C(N/N=C/c1ccc2c(c1)OCO2)c1ccc2c(c1)OCCO2 | i | i | i | i | i | nt | nt | nt
Cc1c(C(=O)NC2CCC(C)CC2)oc2ccccc12 (stereo unspecified) | i | i | i | i | i | nt | nt | nt
CCSc1oc(-c2ccco2)nc1S(=O)(=O)c1ccc(F)cc1 | i | i | i | i | i | nt | nt | nt
Cc1ccc2c(c1)C1CC(C)(O2)N(c2cccc(C(=O)N3CCN(c4ccccn4)CC3)c2)C(=O)N1 (stereo unspecified) | i | i | i | i | i | nt | nt | nt
COc1cc(Br)cc(C=Nc2cccc(C(F)(F)F)c2)c1O | nt | nt | nt | nt | i | nt | nt | nt
Cc1c(N=Cc2cc(Br)cc(Br)c2O)cccc1C(=O)O | 83 | 59 | i | 42 | 58 | 50 | i | 90
O=C(Nc1cc(Cl)cc(Cl)c1)c1cccc(OC(F)F)c1 | 84.9 | 78.5 | i | 67.9 | i | 79.2 | 65.5 | 72.3
N#C/C(=C\c1ccccc1C(F)(F)F)C(=O)Nc1ccccc1 | 52 | 57 | i | 73 | i | 58 | 61 | 63
CN1CCN(Cc2c(O)ccc3cc(Br)ccc23)CC1 | i | i | i | i | i | nt | nt | nt
FC(F)(F)c1nnc2n1N=C(c1cccs1)CS2 | i | i | i | i | i | nt | nt | nt
CN1CCN(C(c2ccc(C(F)(F)F)cc2)c2cc(Cl)c3cccnc3c2O)CC1 (stereo unspecified) | 66 | 43 | i | 53 | i | 36 | i | 70
O=[N+]([O-])c1ccc(C=Nc2ccc(Cl)c([N+](=O)[O-])c2)s1 | 51 | 65 | i | 85 | i | 71 | 88 | 77
COCCOC(=O)/C(=C/c1ccc(OC(=O)c2ccccc2)cc1)C(C)=O | 90 | 73 | i | 80 | 61 | 65 | i | 88
COc1ccccc1OCCNC(=O)CSC(=S)N1CCCC1 | i | i | i | i | nt | nt | nt | nt
CCCCc1ccc(/C=C(\C#N)C(N)=S)s1 | 70.9 | 55.6 | i | 53.0 | i | 55.3 | 60.5 | 57.5
COc1cccc(/C=C/C(=O)c2cccc([N+](=O)[O-])c2)c1OC | 61 | 43 | i | i | i | 44 | nt | 56
O=C(Cc1c(F)cccc1Cl)Nc1nc2ccccc2s1 | 55.3 | 43.0 | i | 48.2 | i | 30.5 | 34.0 | 63.0
CCCCCCCCNC(=O)/C(C#N)=C/c1ccccc1[N+](=O)[O-] | 83 | 50 | i | 64 | i | i | 70 | 47
O=C(/C(=C/c1ccc(Cl)cc1)c1nc2ccccc2[nH]1)c1cccs1 | 51 | 56 | i | 70 | i | 39 | 71 | i
Cc1ccc(CNc2oc(-c3cccs3)nc2C#N)cc1 | 52 | 44 | i | i | i | i | nt | 46
COC(C(=O)Nc1ccccc1C(=O)N1CCOCC1)c1ccccc1 (stereo unspecified) | i | i | i | i | i | nt | nt | nt
SMILES | tim23-1 inh | tim10-1 inh | NLRP3 yeast inh | TIM10 inh | NALP1 inh | tim10-1 conf | TIM10 conf | tim23-1 confirm
CC1=C(C(=O)OCc2ccccc2)C(c2ccccc2OS(=O)(=O)c2ccc([N+](=O)[O-])cc2)NC(=O)N1CCCC(=O)O (stereo unspecified) | i | i | i | i | nt | nt | nt | nt
CCOC(=O)C1C(C(=O)OC)=C(c2ccc(OC)cc2)c2ccc(OC)cc2N1S(=O)(=O)C(F)(F)F (stereo unspecified) | i | i | nt | i | nt | nt | nt | nt
C=CCN(CC=C)c1nc2ccccc2nc1C(C#N)C(=O)OCCOC (stereo unspecified) | 59 | 67 | i | 41 | i | 72 | 55 | 66
Cc1c(C2(O)CCCCC2)[nH]c2cnccc12 | i | i | i | i | nt | nt | nt | nt
c1ccc(N=Nc2ccc3cccccc2-3)cc1 | i | i | i | i | nt | nt | nt | nt
N#C/C(=C\c1c(F)cccc1Cl)C(=O)NC1CC1 | 85 | 74 | i | 61 | i | 61 | 66 | 81
O=C(c1cc(-c2cccc(Cl)c2)on1)N1CCN(c2ccccc2)CC1 | i | i | i | i | i | nt | nt | nt
N#C/C(=C/C=C/c1ccccc1)C(=O)Nc1ccccc1 | i | i | i | i | i | nt | nt | nt
CCN1c2ccccc2NC2C1C(C(C)=O)C(=O)N2c1ccc(Cl)cc1 (stereo unspecified) | 69 | 62 | i | 52 | i | 53 | 39 | 50
Cc1cc(C)nc(S/C=C/C(=O)c2ccc(F)cc2)n1 | 56 | 41 | i | 48 | i | i | 39 | 46
Cc1ccc(C(=O)N/N=C\c2ccc([N+](=O)[O-])s2)cn1 | 55.9 | 49.3 | i | 40.1 | i | 41.5 | i | 58.5
CCN(CC)c1ccc(NC(=S)NC(=O)c2cccs2)cc1 | i | i | i | i | i | nt | nt | nt
CCOC(=O)C1=NOC2C3CC(C12)C1C(=O)N(CCc2ccc(OC)c(OC)c2)C(=O)C31 (stereo unspecified) | i | i | i | i | nt | nt | nt | nt
CC(C)Cc1ccc(-c2cc(=O)[nH][nH]2)cc1 | 53 | 59 | i | i | i | i | nt | 44
O=C(O)CCc1ccccc1OC(=O)c1ccccc1 | i | i | i | i | nt | nt | nt | nt
CCCN(CCC)C(=O)c1cc([N+](=O)[O-])cc2c1-c1ccc([N+](=O)[O-])cc1C2=C(C#N)C#N | 74 | 67 | i | i | i | 67 | nt | 75
COC(=O)C1=C(C(=O)OC)[C@@H]2N(C)c3ccc(OC)cc3[C@@]23C[C@@H](C(=O)OC)N(C(=O)c2cc(C)oc2C)C3=N1 | i | i | i | i | nt | nt | nt | nt
COc1cc(SC)ccc1C(=O)Nc1nc2ccccc2[nH]1 | 93 | 90 | i | 88 | i | 91 | 88 | 94
Cc1nc2ccccn2c1C(=O)N/N=C/c1cc(C)n(-c2ccc(Br)cc2)c1C | 60 | 44 | i | i | i | i | nt | 41
Cc1nn(Cc2ccccc2)c(=O)n1N(C)c1ncc(C(F)(F)F)cc1Cl | i | i | i | i | i | nt | nt | nt
C/C(=N\Nc1ccc([N+](=O)[O-])cc1)c1ccc(O)cc1 | 70 | 44 | i | i | i | i | nt | 55
COc1ccc(/C(N)=N/OC(=O)c2cccs2)cc1 | 71 | 43 | i | 63 | i | 60 | 68 | 88

Assay outcomes deposited in PubChem BioAssay by Sanford-Burnham Center for Chemical Genomics.
